Active and inactive are the calls of the source. Rule for the calls: active = hit-call score of the fitted dose curve at least 0.9, where 1 is the maximum; inactive = score below 0.9.
Columns and labels:
[1] = target: Transcription factor E2F1 (Homo sapiens) (UniProt Q01094); experiment: ATG_E2F_CIS: Attagene CIS-FACTORIAL HepG2 Assay for human E2F Transcription Factor 1 (AID 2282935); conditions: HepG2 Attagene cis-reporter, E2F reporter RNA transcripts; actives raise or lower the signal
Method in brief: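 Gain or loss of reporter transcript, fitted against DMSO, reflects E2F1-driven transcription. Transiently transfected HepG2 dosed 24 h before RNA isolation. Quantified by fluorescent RT-PCR products separated by capillary electrophoresis.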

[2] = ATG_E_Box_CIS: Attagene CIS-FACTORIAL HepG2 Assay for human Enhancer Box (E-box) (AID 2282936); conditions: HepG2 E-box cis-reporter transcription, actives raise or lower the signal
Method in brief: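 E-box-driven reporter transcripts measured in transiently transfected HepG2 after 24 h exposure: RNA reverse-transcribed, PCR-amplified, fluorescently labelled, digested and resolved by capillary electrophoresis. Gain or loss relative to DMSO.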

[3] = ATG_EGR_CIS: Attagene CIS-FACTORIAL HepG2 Assay for human Early Growth Response 1 (EGR1) (AID 2282938); conditions: HepG2 Attagene CIS-FACTORIAL EGR reporter mRNA; actives raise or lower the signal
Method in brief: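 HepG2 cells transiently transfected with cis-promoter-driven multiplexed reporter transcription units; reporter mRNA measured 24 h after compound dosing by RT-PCR, 6-FAM primer extension, HpaI digestion and capillary electrophoresis. Bidirectional fit versus DMSO baseline.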

[4] = ATG_ERE_CIS: Attagene CIS-FACTORIAL HepG2 Assay for Estrogen Response Element (ERE) (AID 2282940); conditions: HepG2 ERE cis-reporter, Attagene RNA transcript; actives raise or lower the signal
Method in brief: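 After 24 h compound treatment, RNA from transfected HepG2 cells was reverse-transcribed, reporter cDNA PCR-amplified, FAM-labelled, HpaI-cut and resolved by capillary electrophoresis. ERE-driven cis reporter transcripts reflect endogenous factors; gain or loss scored against DMSO.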

[5] = ATG_Ets_CIS: Attagene CIS-FACTORIAL HepG2 Assay for human Erythroblast Transformation Specific (ETS) (AID 2282941); conditions: HepG2 ETS cis-reporter transcription, actives raise or lower the signal
Method in brief: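 Cis-regulated reporter mRNA induction in HepG2 (transient transfection), 24 h exposure, RT-PCR plus capillary electrophoresis detection; DMSO serves as negative control and baseline.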

[6] = target: Hepatocyte nuclear factor 3-beta (Homo sapiens) (UniProt Q9Y261); experiment: ATG_FoxA2_CIS: Attagene CIS-FACTORIAL HepG2 Assay for human Forkhead box A2 (FOXA2) (AID 2282942); conditions: HepG2 cis-reporter transcription factor activity, 24 h; actives raise or lower the signal
Chain of Hepatocyte nuclear factor 3-beta (Homo sapiens) (Q9Y261 whole entry, looked up): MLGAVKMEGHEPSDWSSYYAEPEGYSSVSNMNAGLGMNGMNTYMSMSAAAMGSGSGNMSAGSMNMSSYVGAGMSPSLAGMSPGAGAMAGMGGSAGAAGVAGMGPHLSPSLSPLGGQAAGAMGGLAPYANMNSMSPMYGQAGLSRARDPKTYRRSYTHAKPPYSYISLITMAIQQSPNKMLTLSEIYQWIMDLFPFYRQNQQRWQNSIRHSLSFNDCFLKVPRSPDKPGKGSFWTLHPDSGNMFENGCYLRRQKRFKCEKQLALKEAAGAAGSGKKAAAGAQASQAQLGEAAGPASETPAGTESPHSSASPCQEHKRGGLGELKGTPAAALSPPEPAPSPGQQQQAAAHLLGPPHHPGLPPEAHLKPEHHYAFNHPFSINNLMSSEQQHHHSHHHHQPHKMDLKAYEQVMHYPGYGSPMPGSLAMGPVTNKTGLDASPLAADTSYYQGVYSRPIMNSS
Method in brief: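 HepG2 cells transiently transfected with multiple cis-regulated reporter transcription units, dosed for 24 h. Reporter mRNA measured by RT-PCR, 6-FAM labelling, HpaI digestion and capillary electrophoresis; bidirectional fitting against DMSO baseline.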

[7] = ATG_FoxO_CIS: Attagene CIS-FACTORIAL HepG2 Assay for human Forkhead box O (FoxO) (AID 2282943); conditions: HepG2 Attagene cis-reporter, FoxO element, mRNA; actives raise or lower the signal
Method in brief: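 HepG2, transient MRTU transfection (cis element, endogenous TFs). Dose 24 h. TriZol RNA → oligo(dT) RT → PCR → 6-FAM primer extension → HpaI cut → CE. Gain/loss vs DMSO.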

[8] = ATG_GLI_CIS: Attagene CIS-FACTORIAL HepG2 Assay for human Zinc Finger Protein GLI1 (AID 2282945); conditions: HepG2, Attagene cis-factorial reporter mRNA, GLI element; actives raise or lower the signal
Method in brief: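 Bidirectional curve fits relative to DMSO, using reporter mRNA levels from RT-PCR plus capillary electrophoresis. Cells were HepG2 transiently carrying cis-regulated reporter constructs, harvested 24 h after dosing.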

[9] = ATG_GRE_CIS: Attagene CIS-FACTORIAL HepG2 Assay for human Glucocorticoid Response Elements (GRE) (AID 2282947); conditions: HepG2 GRE cis-reporter, Attagene multiplex mRNA; actives raise or lower the signal
Method in brief: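 Reporter transcripts read by RT-PCR with capillary electrophoresis fluorescence after a 24 h chemical exposure of HepG2 cells transiently transfected with multiple cis-element reporter units. Gain or loss fitted against DMSO.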

[10] = ATG_ISRE_CIS: Attagene CIS-FACTORIAL HepG2 Assay for human Interferon Regulatory Factor 1 (IRF1) binding to an Interferon-Stimulated Response Element (ISRE) (AID 2282948); conditions: HepG2 ISRE cis-reporter (Attagene), mRNA transcription readout; actives raise or lower the signal
Method in brief: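 Multiplexed mRNA reporter readout in human liver HepG2 cells: cis-element-driven reporters transfected, compound added for 24 h, transcripts amplified, fluorescently labelled and sized by capillary electrophoresis; curve fitting bidirectional against DMSO.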

[11] = ATG_M_32_CIS: Attagene CIS-FACTORIAL HepG2 Assay for M32 Transcription Factor (Internal Marker) (AID 2282949); conditions: HepG2 Attagene cis-factorial M32 reporter, mRNA; actives raise or lower the signal;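 note: background control marker of the multiplexed CIS panel rather than a real target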
Method in brief: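 HepG2 transfectants (cis-regulated reporter transcription units) dosed 24 h. Reporter mRNA by RT-PCR plus CE, analysed as gain or loss relative to DMSO.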

[12] = ATG_M_06_CIS: Attagene CIS-FACTORIAL HepG2 Assay for M06 Transcription Factor (Internal Marker) (AID 2282950); conditions: HepG2 Attagene CIS-FACTORIAL M06 internal marker reporter; actives raise or lower the signal
Method in brief: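 Serves as a background control readout. Transfected HepG2 exposed to compounds for 24 h, then reporter transcripts quantified by fluorescent RT-PCR and capillary electrophoresis. Both directions fitted against DMSO baseline.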

[13] = target: Hypoxia-inducible factor 1-alpha (Homo sapiens) (UniProt Q16665); experiment: ATG_HIF1a_CIS: Attagene CIS-FACTORIAL HepG2 Assay for human Hypoxia Inducible Factor 1 (HIF1A) (AID 2282951); conditions: HepG2 Attagene cis-factorial HIF1a reporter transcription; actives raise or lower the signal
Chain of Hypoxia-inducible factor 1-alpha (Homo sapiens) (Q16665 whole entry, looked up): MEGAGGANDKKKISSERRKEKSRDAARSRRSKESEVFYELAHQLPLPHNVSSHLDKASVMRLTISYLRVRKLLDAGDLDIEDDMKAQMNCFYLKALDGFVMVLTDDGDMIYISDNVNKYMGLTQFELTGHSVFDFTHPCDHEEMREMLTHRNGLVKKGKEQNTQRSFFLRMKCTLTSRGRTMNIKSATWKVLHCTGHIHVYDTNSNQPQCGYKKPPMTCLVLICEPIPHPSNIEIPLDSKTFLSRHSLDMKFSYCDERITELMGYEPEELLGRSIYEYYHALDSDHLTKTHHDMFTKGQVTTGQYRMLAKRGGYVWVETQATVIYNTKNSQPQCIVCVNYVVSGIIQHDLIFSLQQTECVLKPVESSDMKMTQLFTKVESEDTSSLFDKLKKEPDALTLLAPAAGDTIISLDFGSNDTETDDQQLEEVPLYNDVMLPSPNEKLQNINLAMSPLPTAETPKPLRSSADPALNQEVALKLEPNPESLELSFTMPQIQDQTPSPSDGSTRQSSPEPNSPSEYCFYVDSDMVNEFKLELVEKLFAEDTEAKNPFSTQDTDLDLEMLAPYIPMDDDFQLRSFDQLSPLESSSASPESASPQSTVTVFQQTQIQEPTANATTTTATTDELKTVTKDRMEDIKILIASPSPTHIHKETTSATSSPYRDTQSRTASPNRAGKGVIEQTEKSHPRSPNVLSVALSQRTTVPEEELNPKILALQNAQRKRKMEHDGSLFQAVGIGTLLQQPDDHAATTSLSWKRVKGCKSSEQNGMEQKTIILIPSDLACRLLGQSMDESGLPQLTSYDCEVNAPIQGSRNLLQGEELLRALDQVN
Method in brief: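 HepG2 cells transiently transfected with multiplexed cis-promoter reporter units; reporter mRNA read 24 h after dosing by RT-PCR, 6-FAM primer-extension labelling, HpaI digestion and capillary electrophoresis. Bidirectional fit versus DMSO baseline.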

[14] = target: Hepatocyte nuclear factor 6 (Homo sapiens) (UniProt Q9UBC0); experiment: ATG_HNF6_CIS: Attagene CIS-FACTORIAL HepG2 Assay for human Hepatocyte Nuclear Factor 6 (HNF6) (AID 2282952); conditions: HepG2 Attagene cis-factorial HNF6 reporter transcription; actives raise or lower the signal
Chain of Hepatocyte nuclear factor 6 (Homo sapiens) (Q9UBC0 whole entry, looked up, the tested form may be a part): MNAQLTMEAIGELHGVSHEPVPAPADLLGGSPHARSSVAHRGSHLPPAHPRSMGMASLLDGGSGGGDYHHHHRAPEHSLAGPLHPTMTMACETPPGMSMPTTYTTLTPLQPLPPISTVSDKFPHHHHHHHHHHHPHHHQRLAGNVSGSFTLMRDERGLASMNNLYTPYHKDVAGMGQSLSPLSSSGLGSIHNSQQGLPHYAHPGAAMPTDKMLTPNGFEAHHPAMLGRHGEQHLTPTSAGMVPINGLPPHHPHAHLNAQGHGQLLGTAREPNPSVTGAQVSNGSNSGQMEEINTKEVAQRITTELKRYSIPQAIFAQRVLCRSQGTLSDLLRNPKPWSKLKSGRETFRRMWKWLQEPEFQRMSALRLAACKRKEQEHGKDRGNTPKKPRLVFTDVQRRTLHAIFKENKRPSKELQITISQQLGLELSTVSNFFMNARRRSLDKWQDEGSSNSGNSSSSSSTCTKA
Method in brief: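 First, HepG2 cells were transfected with the multiplexed cis reporter library and dosed with chemical for 24 h. Next, RNA was reverse-transcribed, PCR-amplified and fluorescently labelled. Finally, HpaI-digested fragments were read by capillary electrophoresis.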

[15] = target: Heat shock factor protein 1 (Homo sapiens) (UniProt Q00613); experiment: ATG_HSE_CIS: Attagene CIS-FACTORIAL HepG2 Assay for human Heat Shock Transcription Factor 1 (HSE) (AID 2282953); conditions: HepG2 HSE cis-reporter, Attagene RNA transcription; actives raise or lower the signal
Chain of Heat shock factor protein 1 (Homo sapiens) (Q00613 whole entry, looked up): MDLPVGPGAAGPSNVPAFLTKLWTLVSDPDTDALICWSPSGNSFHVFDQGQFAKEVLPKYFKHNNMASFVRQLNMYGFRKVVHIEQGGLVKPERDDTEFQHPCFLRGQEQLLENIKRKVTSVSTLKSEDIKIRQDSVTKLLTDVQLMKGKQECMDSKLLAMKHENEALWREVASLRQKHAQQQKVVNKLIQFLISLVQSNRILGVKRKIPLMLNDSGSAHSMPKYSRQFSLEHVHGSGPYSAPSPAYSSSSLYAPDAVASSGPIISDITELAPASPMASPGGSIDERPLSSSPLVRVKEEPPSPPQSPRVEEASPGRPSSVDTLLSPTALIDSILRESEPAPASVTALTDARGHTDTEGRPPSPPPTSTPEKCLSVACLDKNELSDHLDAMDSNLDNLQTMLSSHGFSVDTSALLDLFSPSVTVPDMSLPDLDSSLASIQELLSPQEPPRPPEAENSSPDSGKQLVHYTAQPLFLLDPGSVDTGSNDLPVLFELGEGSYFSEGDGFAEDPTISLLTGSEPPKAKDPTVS
Method in brief: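 Endogenous transcription factor activity in transiently transfected HepG2, read as reporter mRNA by RT-PCR with fluorescent capillary electrophoresis after 24 h. Gain or loss of signal fitted versus DMSO baseline.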

[16] = ATG_MRE_CIS: Attagene CIS-FACTORIAL HepG2 Assay for human Metal Responsive Element (MRE) (AID 2282954); conditions: HepG2 MRE cis-reporter transcription, Attagene multiplex; actives raise or lower the signal
Method in brief: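 Endogenous MRE-dependent transcription read as reporter mRNA in transiently transfected human HepG2 cells at 24 h. RNA reverse-transcribed, PCR-amplified, labelled and resolved by capillary electrophoresis; gain or loss relative to DMSO.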

[17] = ATG_M_19_CIS: Attagene CIS-FACTORIAL HepG2 Assay for M19 Transcription Factor (Internal Marker) (AID 2282939); conditions: HepG2 Attagene CIS-FACTORIAL M19 internal marker reporter; actives raise or lower the signal
Method in brief: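 Internal marker readout, fitted in both directions against DMSO, from HepG2 cells carrying transfected cis-element reporter constructs; RT-PCR and capillary electrophoresis of reporter mRNA after 24 h exposure.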

[18] = ATG_GATA_CIS: Attagene CIS-FACTORIAL HepG2 Assay for human GATA Binding Protein (AID 2282944); conditions: HepG2 GATA cis-element reporter, Attagene multiplex mRNA; actives raise or lower the signal
Method in brief: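 Reporter transcripts from a GATA cis-regulated unit, among multiplexed reporters in transfected HepG2 cells, were measured by RT-PCR with capillary electrophoresis after 24 h dosing. Induction or loss scored relative to DMSO.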

[19] = target: Bile acid receptor (Homo sapiens) (UniProt Q96RI1); experiment: ATG_IR1_CIS: Attagene CIS-FACTORIAL HepG2 Assay for human Nuclear Receptor Subfamily 1 Group H Member 4 (NR1H4), IR1 submotif (AID 2282946); conditions: IR1 reporter transcription, actives raise or lower the signal
Chain of Bile acid receptor (Homo sapiens) (Q96RI1 whole entry, looked up): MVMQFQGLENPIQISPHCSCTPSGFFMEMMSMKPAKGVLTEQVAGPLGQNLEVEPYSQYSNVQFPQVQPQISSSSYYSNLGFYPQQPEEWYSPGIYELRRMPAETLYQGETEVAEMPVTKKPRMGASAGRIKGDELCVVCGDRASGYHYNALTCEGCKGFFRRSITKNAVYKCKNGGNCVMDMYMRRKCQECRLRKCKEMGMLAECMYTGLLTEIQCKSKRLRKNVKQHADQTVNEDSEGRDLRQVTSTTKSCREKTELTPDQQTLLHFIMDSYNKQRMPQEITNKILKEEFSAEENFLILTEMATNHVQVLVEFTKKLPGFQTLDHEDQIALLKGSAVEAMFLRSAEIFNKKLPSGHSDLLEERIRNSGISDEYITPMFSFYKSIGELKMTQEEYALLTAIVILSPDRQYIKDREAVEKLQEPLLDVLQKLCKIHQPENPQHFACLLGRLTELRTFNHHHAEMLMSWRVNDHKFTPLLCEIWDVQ
Method in brief: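 HepG2 cells transiently transfected with multiplexed cis-element reporter units read endogenous transcription factor activity. After 24 h compound exposure, reporter mRNA was quantified by RT-PCR, fluorescent labelling, HpaI digestion and capillary electrophoresis; bidirectional fitting versus DMSO baseline.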

Measured: AC50

Chain of Transcription factor E2F1 (Homo sapiens) (Q01094 whole entry, looked up): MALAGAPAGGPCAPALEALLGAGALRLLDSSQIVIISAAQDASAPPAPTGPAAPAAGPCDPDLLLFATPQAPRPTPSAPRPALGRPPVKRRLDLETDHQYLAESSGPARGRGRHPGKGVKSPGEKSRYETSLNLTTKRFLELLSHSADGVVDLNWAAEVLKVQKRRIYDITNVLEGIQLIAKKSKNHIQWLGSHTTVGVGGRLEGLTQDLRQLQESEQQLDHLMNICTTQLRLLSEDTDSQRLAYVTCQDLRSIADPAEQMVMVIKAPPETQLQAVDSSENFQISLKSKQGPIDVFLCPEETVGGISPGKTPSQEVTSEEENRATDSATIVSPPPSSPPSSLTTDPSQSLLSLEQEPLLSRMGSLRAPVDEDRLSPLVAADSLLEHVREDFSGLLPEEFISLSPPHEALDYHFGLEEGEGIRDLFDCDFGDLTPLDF

CCCCC(C#N)(Cn1cncn1)c1ccc(Cl)cc1 (stereo not drawn)
not listed: [17] | [18] | [19]
inactive: all other assays above

COC(=O)NS(=O)(=O)c1ccc(N)cc1
not listed: [15] | [17] | [18] | [19]
inactive: all other assays above

CCSC(=O)N1CCCCCC1
not listed: [9] | [19]
inactive: all other assays above

COCC(=O)N(c1c(C)cccc1C)C(C)C(=O)OC (stereo not drawn)
not listed: [9] | [17] | [18]
inactive: all other assays above

CC(C)=CC1C(C(=O)OCc2coc(Cc3ccccc3)c2)C1(C)C (stereo not drawn)
active: [4] 13.1 µM | [16] 50 µM
not listed: [17]
inactive: all other assays above

CCOc1nc(C(Cl)(Cl)Cl)ns1
not listed: [9] | [17] | [19]
inactive: all other assays above

CC(C)C1(C)N=C(c2ncccc2C(=O)O)NC1=O (stereo not drawn)
not listed: [18]
inactive: all other assays above

Cn1c(-c2ccccc2)cc(-c2ccccc2)[n+]1C
not listed: [18] | [19]
inactive: all other assays above
